# Target: PQLC1
# Experiment: pooled miR-30 sensor sort-seq; sequence = guide strand
# Conditions: shRNA
# Also: reference of the scale not given here.
row,Sequence,sensor-assay potency score (higher = more potent)
1,AACCTTGACTTCTTCATCCTTG,0.292
2,TCTGCAGCTGTAAAGGAGCGGC,-0.795
3,TGCACGTAGTCCGAGAAGCTGC,-1.19
4,TTGACTTCTTCATCCTTGCTAT,0.0479
5,TTCTTCATCCTTGCTATCTGCA,-0.201
6,TTGAGCTCGTTGGCCACACGGA,-0.78
7,TCGAAGTCCAGGAAGGACCGCC,-0.0699
8,AAGTCCAGGAAGGACCGCCTGG,-1.26
9,ATGAGCACCATCTTGATGCTCA,-0.811
10,TAGGTGGAGAAGCCGTCGGCGT,-1.4
11,TAGTCCGAGAAGCTGCTCCACT,-0.969

# Target: PRADC1
# Experiment: as above
# Conditions: shRNA
row,Sequence,sensor-assay potency score (higher = more potent)
1,TTTTGTTTCGGGTTCTAGCCAG,-0.533
2,ATGCTGGTGACATTGACTGGGA,-1
3,AAAGATACCACCAAAGTCCTTG,0.163
4,TTGTGTGAAAGATACCACCAAA,-1.24
5,TCATGTAGCCGTCTCGGCCGAG,-1.06
6,TCTTGTAGCATGAGACACCCTT,-0.0908
7,TGGATGAAGAAACCGTTGCTGA,-1.26
8,TAAACCACTCCAACAACTGCTG,0.158
9,ATCATCTCCACGTAGAAGCTGT,-0.485
10,TGAATCTGCTCATACCTTGTGT,-0.084
11,TTTGTTTCGGGTTCTAGCCAGA,-0.698
12,TAGCATGAGACACCCTTGGGGG,-0.696
